Only some compounds are listed: those with a hit (about 19% of all), similar ones and a draw of the others.
TGFb SMAD3 inh: inhibitors of TGF-b signaling; HepG2 CAGA-GFP TGF-b/SMAD3 reporter, GFP fluorescence, 18 h; TGF-beta stimulated, 500 pg/mL final; Potency, µM (series often up to 46.1 µM), for the others: top-dose activity, negative = inhibition, most hits filed as inhibitors; hit rate 1.2% among 410,000; note: potency is the fitted concentration of half-maximal effect; % is set by controls: 0 for no effect and ±100 for the full control effect; nearly all actives have a fitted effect of over 65% in size
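Per well, imaged GFP fluorescence of HEPG2 CAGA-GFP cells gives the signal; cells get compound, then TGF-beta (500 pg/mL final), 18 h at 37 degrees C; %Activity versus -TGF-beta and +DMSO controls.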
TDP1 cell noCPT: qHTS for Inhibitors of human tyrosyl-DNA phosphodiesterase 1 (TDP1): qHTS in cells in absence of CPT; Potency, µM (doses to about 46.2 µM), inactives show top-dose activity change, negative = growth inhibition, hits mostly inhibitors; AID 686978, 2013; hit rate 15% among 420,000; DT40 Tdp1-/- hTDP1 cells, no CPT, ATP luminescence, 48 h; note: potency is the fitted concentration of half-maximal effect; % is set by controls: 0 for no effect and ±100 for the full control effect; nearly all actives have a fitted effect of over 55% in size
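Seeded 400 DT40-hTDP1 cells/well (vehicle DMSO, no 20 nM CPT); pinned compounds; ≥48 hr at 37 °C; CellTiter-Glo luminescence as viability measure.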
TDP1 cell CPT: DT40-hTDP1 cell growth loss with CPT. chicken DT40 Tdp1-/-;hTDP1 cells + 20 nM CPT, ATP luminescence, 48 h. Potency, µM (doses to about 46.2 µM), for the others: top-dose activity change, negative = growth inhibition, actives largely listed as inhibitors. hit rate 12% among 420,000. AID 686979; note: potency is the fitted concentration of half-maximal effect; % is set by controls: 0 for no effect and ±100 for the full control effect; nearly all actives have a fitted effect of over 55% in size
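Chicken DT40 Tdp1-/- cells complemented with human TDP1, 400 cells/well, exposed to compounds plus 20 nM camptothecin for at least 48 h at 37 C; viability read as ATP content by CellTiter-Glo luminescence.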
IL1B secr inh: inflammasome signaling inhibition, IL-1 beta readout. THP-1 LPS/ATP IL-1B secretion, AlphaLISA, 16 h; active compounds read low. activity change, % at 57.5 µM. hit rate 4.7% among 360,000. AID 743279; in the data active = activity change below about -50%; inconclusive = mostly about -30% to -49%; note: % is set by controls: 0 for no effect and ±100 for the full control effect
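THP-1 cells pretreated 1 hr with compounds (up to 57.5 uM final), then stimulated with LPS (250 ng/mL final) plus ATP (1.25 mM final); secreted IL-1B measured by AlphaLISA after 16 hr, decreased signal indicating inhibition.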
HepG2 tox: kills HepG2 cells in TGF-b inhibitor counter-screen. HepG2 CAGA-GFP viability, ATP luminescence, 18 h. Potency, µM (series often up to 46.1 µM), for the others: at the top dose activity change, negative = cytotoxicity, usual class: cytotoxic. hit rate 0.76% among 410,000. AID 588856; note: potency is the fitted concentration of half-maximal effect
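HepG2 CAGA-GFP cells (1000/well, DMEM with 1% FBS) received compound, then TGF-beta at 500 pg/mL final, and were incubated 18 hours at 37 degrees C. Viability was read by CellTiter-Glo luminescence. Media-only wells were set as complete cell-killing and DMSO as no toxicity.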
S-ASM inh: blocks human secretory acid sphingomyelinase | P17405 | placental ASM, HMU-PC fluorogenic substrate, 60 min | hit rate 0.006% among 340,000 | AID 504937 | Potency, µM (doses to about 57.5 µM), for inactives: at the highest dose activity change, negative = inhibition, most hits filed as inhibitors; note: potency is the fitted concentration of half-maximal effect
Target sequence (P17405 47-631 limits assumed): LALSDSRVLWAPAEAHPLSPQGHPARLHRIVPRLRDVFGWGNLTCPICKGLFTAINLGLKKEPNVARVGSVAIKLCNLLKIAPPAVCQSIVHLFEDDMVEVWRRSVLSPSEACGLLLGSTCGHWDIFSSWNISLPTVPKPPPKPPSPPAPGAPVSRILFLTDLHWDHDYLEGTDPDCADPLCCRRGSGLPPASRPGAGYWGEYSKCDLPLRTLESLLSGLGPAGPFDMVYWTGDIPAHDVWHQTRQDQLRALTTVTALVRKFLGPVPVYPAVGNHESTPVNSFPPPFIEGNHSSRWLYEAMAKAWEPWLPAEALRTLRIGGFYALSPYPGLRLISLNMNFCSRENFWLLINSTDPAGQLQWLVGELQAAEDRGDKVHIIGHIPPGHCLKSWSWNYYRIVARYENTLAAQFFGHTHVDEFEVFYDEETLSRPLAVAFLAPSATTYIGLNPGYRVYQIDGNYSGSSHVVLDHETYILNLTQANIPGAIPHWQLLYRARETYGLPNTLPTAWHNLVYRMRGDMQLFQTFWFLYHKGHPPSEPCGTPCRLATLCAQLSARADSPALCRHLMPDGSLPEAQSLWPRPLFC
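Fluorogenic HMU-PC substrate (9 uM final) is turned over by placental ASM in 60 min at 37 C after a 10 min compound preincubation. Reaction ended by alkaline stop (pH 10), with fluorescence read at 386/447 nm.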
* hit, by the source's call; i = inactive; ? = inconclusive; . = no result given; [ ] = dose if it differs, or a comment. Unless noted, calls come from the whole dose curve; as a rule, active = well fitted curve in the direction sought with a large enough effect; inconclusive = small, poorly fitted or top-dose-only effect, or another doubt; inactive = no such curve, though single readings can be large; an effect the other way counts as inactive or inconclusive.

SMILES	TGFb SMAD3 inh	TDP1 cell noCPT	TDP1 cell CPT	IL1B secr inh	HepG2 tox	S-ASM inh
CCCN1CCN(CCCNC(=O)c2cc3c(s2)-c2ccccc2OC3)CC1	?	?	?	?	-54%	i
Cc1ccccc1CNC(=O)C1CCN(c2nnc(N3CCCC3=O)s2)CC1	-13%	-1%	4%	-5	-1%	-1%
c1csc(CNc2nc(CN3CCCC(c4nc5ccccc5o4)C3)nc3ccccc23)c1 (stereo not drawn)	.	?	11%[9.04 µM]	.	.	.
Cc1nc2ccccn2c1C(=O)N/N=C/c1ccc([N+](=O)[O-])cc1	3%	-2%	-3%	33	-42%	2%
CCOc1ccc2nc(N3CCCC(C(=O)Nc4cccc(Cl)c4C)C3)sc2c1 (stereo not drawn)	1%	?	?	.	1%	.
Cc1cccc(OCC(=O)Nc2ccc(N3CCN(C(=O)c4ccco4)CC3)cc2)c1	?	21µM*	18µM*	-54*	-37%	-2%
CC1(C(=O)NS(=O)(=O)Cc2ccccc2)CCN1C(=O)Cc1cc(F)ccc1F (stereo not drawn)	10%	8%	-12%	-1	-2%	.
O=C(Nc1cccc2ccccc12)c1ccc(OC(=S)N2CCOCC2)cc1	?	23µM*	23µM*	7	9%	1%
CC(C)(C)C(=O)N1CCN(c2ccc([N+](=O)[O-])cc2-n2cccc2)CC1	1%	21µM*	?	-5	-14%	-12%
O=C(Cc1cccs1)OCC(=O)c1ccco1	-12%	-16%	-14%	0	-2%	15%
C[C@@H](CN1CCC[C@H]1CN1C(N)=NC[C@@H]1Cc1ccccc1)N1C[C@@H](Cc2ccccc2)N(CCc2ccc(Cl)c(Cl)c2)C1=N	6%	?	?	-66*	4%	-7%
CCCNC(=O)Cn1nc([N+](=O)[O-])c([N+](=O)[O-])c1C	-1%	-18%	-10%	-6	11%	5%
Cc1ccc2cc(NC(=O)C3(C)CCN(C)C3)ccc2n1 (stereo not drawn)	1%	4%	-21%	19	10%	.
CCOc1ccccc1CNC(=O)Cc1ccc(NC(=O)N2CCCCc3ccccc32)cc1	?	9.2µM*	12µM*	.	-42%	.
O=C(Nc1cccc([N+](=O)[O-])c1)c1ccccc1	-8%	-1%	-14%	-13	-12%	-2%
CN(C)c1ccc(/C=N/NC(=O)c2ccccc2Cl)cc1	-5%	7.3µM*	5.8µM*	?	2%	2%
CC(C)C[C@H](NC(=O)c1nc[nH]c1C(=O)NC1CCN(C(=O)OC(C)(C)C)CC1)C(=O)OCc1ccccc1	?	?	?	-79*	13µM*	-20%
Cc1noc(C)c1COC(=O)c1ccc(N(C)C)cc1	5%	4%	0%	-11	-14%	-3%
COC(=O)c1ccc(COc2ccccc2/C=N/NS(=O)(=O)c2ccc(C)cc2)cc1	-2%	?	18µM*	57	-11%	0%
Cc1cc(C)c(NC(=O)CCN2C(=O)c3ccccc3Sc3ncccc32)c(C)c1	?	21µM*	?	.	-26%	.
N#CC(C#N)=Cc1ccc(OCC(=O)N2CCOCC2)cc1	-11%	?	21µM*	-53*	-10%	16%
COc1ccc(NC(=O)CN2C(=O)NC3(CCCCCCC3)C2=O)cc1	-12%	-27%	-15%	-11	-9%	4%
COc1cccc(-n2c(SCC(=O)NCCC3=CCCCC3)nc3n[nH]c(C)c3c2=N)c1	?	15µM*	16µM*	19	-8%	-24%
CCN1CCN(C(=O)c2cccc(OC3CCN(S(=O)(=O)N(C)C)CC3)c2)CC1	0%	9%	2%	17	0%	-2%
CC(=O)ON(C(C)=O)c1ccc(/C=C2/C=Cc3ccccc32)cc1	-21%	?	?	.	-58%	.
SMILES	TGFb SMAD3 inh	TDP1 cell noCPT	TDP1 cell CPT	IL1B secr inh	HepG2 tox	S-ASM inh
CC(C)c1ccc(NC(=O)C(C)N(c2ccccc2)S(C)(=O)=O)cc1 (stereo not drawn)	-11%	?	?	.	-28%	.
Cn1c(SCC(=O)c2ccccc2)nnc1C1COc2ccccc2O1 (stereo not drawn)	12%	?	-20%	43	4%	1%
Cc1ccc(Sc2ccc(NC(=O)CCl)cc2)cc1C	?	?	23µM*	-79*	-107%	-3%
O=[N+]([O-])c1cc(C(F)(F)F)ccc1NCCc1c[nH]c2ccccc12	?	?	-26%	-96*	-94%	.
Cc1ccc(NC(=O)CN(CCc2ccccc2)S(C)(=O)=O)cc1	13%	-21%	-16%	-10	-2%	-2%
COc1cc(C(=S)N2CCN(c3ccccc3Cl)CC2)cc(O)c1O	?	23µM*	?	8	-58%	-11%
Cn1c(=O)c2cc(NC(=O)NCc3ccc(F)cc3)ccc2n1Cc1cccc(C(F)(F)F)c1	-7%	15µM*	21µM*	-1	-2%	.
Cc1ccc(S(=O)(=O)N(C)C)cc1NC(=O)CSc1nncs1	-4%	9%	-2%	12	18%	-2%
Cc1nc(Sc2nnnn2C)c2c3c(sc2n1)CCC3	?	1.6µM*	2.1µM*	-57*	13%	3%
CC1=C(C(=O)Nc2ccc(C)cc2C)C(c2ccc([N+](=O)[O-])cc2)n2ncc(C(=O)Nc3ccc(F)cc3)c2N1 (stereo not drawn)	-1%	8.2µM*	8.2µM*	.	2%	.
CC(=O)N1CCCc2cc(S(=O)(=O)N3CCC(C(=O)Nc4ccc(C)cc4Cl)CC3)ccc21	-16%	16µM*	15µM*	.	-26%	.
Cc1cc(N2CCCC2)ccc1/C=C1/C(=O)N(C)C(=S)N1C	5%	8.2µM*	9.2µM*	27	-20%	-4%

Screens as filed in PubChem.
